{"source": "paper PMC6925144", "about": "“A prospective compound screening contest identified broader inhibitors for Sirtuin 1” (Scientific Reports, 2019)", "note": "Over roughly 3,200 compounds, “TSA(with NAD+) / Primary screening (TSA) / delta Tm (K)” has its median near -0.04; the highest 2% begin near 0.37. The list comes from a sample in which the highest values are over-represented; it also holds similar structures and randomly drawn compounds."}
{"biological_target": "NAD-dependent deacetylase Sirtuin 1 (human, UniProt Q96EB6)", "sequence (Q96EB6 2-747 limits assumed)": "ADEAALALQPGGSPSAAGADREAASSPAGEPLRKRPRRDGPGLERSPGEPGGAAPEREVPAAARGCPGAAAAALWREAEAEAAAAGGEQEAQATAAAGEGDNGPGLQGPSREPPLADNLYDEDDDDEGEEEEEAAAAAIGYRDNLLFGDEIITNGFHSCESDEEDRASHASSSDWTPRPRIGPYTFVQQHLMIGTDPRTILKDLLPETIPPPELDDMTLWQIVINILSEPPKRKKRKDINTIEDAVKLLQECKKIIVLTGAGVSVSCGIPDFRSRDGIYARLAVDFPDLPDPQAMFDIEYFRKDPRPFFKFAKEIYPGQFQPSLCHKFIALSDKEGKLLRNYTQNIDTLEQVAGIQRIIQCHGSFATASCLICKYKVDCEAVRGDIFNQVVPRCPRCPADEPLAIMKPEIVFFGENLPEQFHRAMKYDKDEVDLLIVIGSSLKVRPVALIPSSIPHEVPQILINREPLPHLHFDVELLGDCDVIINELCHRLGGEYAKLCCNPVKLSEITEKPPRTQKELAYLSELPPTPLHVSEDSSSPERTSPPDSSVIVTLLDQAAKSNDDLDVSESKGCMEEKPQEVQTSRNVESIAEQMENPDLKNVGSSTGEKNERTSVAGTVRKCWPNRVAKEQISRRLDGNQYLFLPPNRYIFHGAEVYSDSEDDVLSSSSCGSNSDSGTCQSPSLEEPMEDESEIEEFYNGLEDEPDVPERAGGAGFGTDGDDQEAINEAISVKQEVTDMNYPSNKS", "test": "primary screen, delta tm", "set-up": "single well (n = 1, as 'the same TSA')", "conditions": "10 µM", "procedure": "A total of 3,192 compounds extracted from the proposed lists were first screened by thermal shift assay (TSA), which determined a melting temperature shift (ΔTm) of Sirtuin 1 upon the addition of a test compound at a concentration of 10 µM (n = 1) with primary hit criteria of ΔTm > 0.45 K or ΔTm < −1.5 K. Primary hits (48 compounds) were retested in the same assay at three concentrations (5, 10, 20 µM, n = 4) for hit confirmation and for dose-dependency check. Secondary hits (41 compounds) were checked their selectivity for Sirtuin 1 based on counterscreening on unrelated protein targets (bovine carbonic anhydrase (CA) and recombinant SH2 domain of hABL1 kinase (ABL1)) at three different concentrations (5, 10, 20 µM, n = 4), which yielded 38 hit compounds, hereafter referred to as TSA hits. The TSA screening above was conducted in the absence of NAD+. As noted, the structure of Sirtuin 1 is different in the presence of NAD+ and substrate. The chemical profile of TSA hits found from the different conditions could be different. […] As a result, 39 TSA hits were found.", "units": {"TSA(with NAD+) / Primary screening (TSA) / delta Tm (K)": "K"}}
{"smiles": "Cc1sc2ncnc(N3CCC(C(=O)N4CCC(C(N)=O)CC4)CC3)c2c1C", "TSA(with NAD+) / Primary screening (TSA) / delta Tm (K)": -0.03}
{"smiles": "O=C(Nc1ccccc1Cc1ccccc1)c1ccc(CN2C(=O)CNC2=O)cc1", "TSA(with NAD+) / Primary screening (TSA) / delta Tm (K)": 0.05}
{"smiles": "CN1C(=O)c2oc3ccccc3c(=O)c2C1c1ccccc1F", "note": "(stereo not shown)", "TSA(with NAD+) / Primary screening (TSA) / delta Tm (K)": 0.01}
{"smiles": "Cn1cc(CCC(=O)NCC(=O)O)c2ccccc21", "TSA(with NAD+) / Primary screening (TSA) / delta Tm (K)": -0.16}
{"smiles": "c1ccc(CN2CCCCCC2)c(CNc2ccc3nnnn3n2)c1", "TSA(with NAD+) / Primary screening (TSA) / delta Tm (K)": -0.04}
{"smiles": "Cc1sc2ncnc(N3CCC(C(N)=O)CC3)c2c1C", "TSA(with NAD+) / Primary screening (TSA) / delta Tm (K)": 0.06}
{"smiles": "COc1ccccc1NC(=O)c1ccc(NC(=O)COC(=O)C23CC4CC(CC(C4)C2)C3)cc1", "TSA(with NAD+) / Primary screening (TSA) / delta Tm (K)": 0.39}
{"smiles": "CCNC(=O)NCc1ccc(NC(=O)Cc2cn(CC)c3ccccc23)cc1", "TSA(with NAD+) / Primary screening (TSA) / delta Tm (K)": 0.09}
{"smiles": "O=C1/C(=C/c2ccc(OC(F)F)cc2OC(F)F)Oc2cc(O)ccc21", "TSA(with NAD+) / Primary screening (TSA) / delta Tm (K)": 0.37}
{"smiles": "COc1ccc(N(C)S(=O)(=O)c2cccc(C(=O)Nc3ccc(Br)cc3F)c2)cc1", "TSA(with NAD+) / Primary screening (TSA) / delta Tm (K)": 0.36}
{"smiles": "COc1ccc(/C=C2/Oc3cc(O)ccc3C2=O)c(OC)c1", "TSA(with NAD+) / Primary screening (TSA) / delta Tm (K)": 0.12}
{"smiles": "NCCCC(N)C(=O)O", "note": "(stereo not shown)", "TSA(with NAD+) / Primary screening (TSA) / delta Tm (K)": -0.08}
{"smiles": "O=C(NO)c1cccc(C(F)(F)F)c1", "TSA(with NAD+) / Primary screening (TSA) / delta Tm (K)": -0.19}
{"smiles": "COC(C)CN", "note": "(stereo not shown)", "TSA(with NAD+) / Primary screening (TSA) / delta Tm (K)": -0.12}
{"smiles": "O=C(CCc1nc2ccccc2c(=O)[nH]1)Nc1ccc(N2CCN(Cc3ccccc3)CC2)cc1", "TSA(with NAD+) / Primary screening (TSA) / delta Tm (K)": 0.03}
{"smiles": "COc1ccccc1-c1noc(C(C)NC(=O)C(C)NC(C)=O)n1", "note": "(stereo not shown)", "TSA(with NAD+) / Primary screening (TSA) / delta Tm (K)": -0.01}
{"smiles": "O=C(Oc1ccc2oc3ccccc3c2c1)c1ccc([N+](=O)[O-])cc1", "TSA(with NAD+) / Primary screening (TSA) / delta Tm (K)": -0.08}
{"smiles": "Cc1ccc(N(C)S(=O)(=O)c2cccc(C(=O)Oc3ccc4c(C)cc(=O)oc4c3)c2)cc1", "TSA(with NAD+) / Primary screening (TSA) / delta Tm (K)": 0.16}
{"smiles": "COc1ccc(N(C)S(=O)(=O)c2cccc(C(=O)Nc3ncc(C(N)=O)s3)c2)cc1", "TSA(with NAD+) / Primary screening (TSA) / delta Tm (K)": -0.03}
{"smiles": "NC(=O)c1ccc(NC(=O)COC(=O)c2cc3c(s2)CCCCC3)cc1", "TSA(with NAD+) / Primary screening (TSA) / delta Tm (K)": -0.13}
{"smiles": "Cc1cccc(NS(=O)(=O)c2cccc(C(=O)OCC(=O)NC(=O)NC34CC5CC(CC(C5)C3)C4)c2)c1", "TSA(with NAD+) / Primary screening (TSA) / delta Tm (K)": 0.46}
{"smiles": "CS(=O)(=O)c1ccc(NCCNC(=O)C23CC4CC(C2)CC(c2ccccc2)(C4)C3)c([N+](=O)[O-])c1", "TSA(with NAD+) / Primary screening (TSA) / delta Tm (K)": 0.18}
{"smiles": "COc1ccc(CNCc2c[nH]nc2-c2ccc(C)cc2)cc1OC", "TSA(with NAD+) / Primary screening (TSA) / delta Tm (K)": -0.13}
{"smiles": "Cc1ccc(N(C)S(=O)(=O)c2cccc(C(=O)Nc3ccncc3)c2)cc1", "TSA(with NAD+) / Primary screening (TSA) / delta Tm (K)": -0.15}
{"smiles": "O=C(Nc1cccc(S(=O)(=O)N2CCOCC2)c1)c1cn(-c2ccccc2)nc1-c1ccc(Cl)cc1", "TSA(with NAD+) / Primary screening (TSA) / delta Tm (K)": 0.63}
{"smiles": "CC(N)C(N)=O", "note": "(stereo not shown)", "TSA(with NAD+) / Primary screening (TSA) / delta Tm (K)": -0.19}
{"smiles": "COc1ccc(N(C)S(=O)(=O)c2cccc(C(=O)Nc3ccc(-n4cnnn4)cc3)c2)cc1", "TSA(with NAD+) / Primary screening (TSA) / delta Tm (K)": 0.76}
{"smiles": "CCCOC(=O)c1ccc(NC(=O)c2cccc(S(=O)(=O)N(C)c3ccc(OC)cc3)c2)cc1", "TSA(with NAD+) / Primary screening (TSA) / delta Tm (K)": 0.29}
{"smiles": "CC(OC(=O)c1cccc(S(=O)(=O)NCc2ccccc2)c1)C(=O)NC12CC3CC(CC(C3)C1)C2", "note": "(stereo not shown)", "TSA(with NAD+) / Primary screening (TSA) / delta Tm (K)": 0.16}
{"smiles": "Cc1ccc(C(=O)Nc2ccc(NC(=O)NCC3CCCO3)cc2)cn1", "note": "(stereo not shown)", "TSA(with NAD+) / Primary screening (TSA) / delta Tm (K)": 0.55}
{"smiles": "Cc1nn(-c2ccc(F)cc2)c(C)c1CNCc1ccccc1", "TSA(with NAD+) / Primary screening (TSA) / delta Tm (K)": -0.23}
{"smiles": "COc1ccc(-c2cc(NC(=O)Cc3n[nH]c(=O)c4ccccc34)ccc2OC(F)F)cc1", "TSA(with NAD+) / Primary screening (TSA) / delta Tm (K)": 0.07}
{"smiles": "NC(=O)CC1CCN(C(=O)CCc2c[nH]c3ccccc23)CC1", "TSA(with NAD+) / Primary screening (TSA) / delta Tm (K)": -0.03}
{"smiles": "CC(=O)Nc1ccc(NC(=O)c2cccc(S(=O)(=O)N(C)c3ccc(C)cc3)c2)cc1", "TSA(with NAD+) / Primary screening (TSA) / delta Tm (K)": -0.04}
{"smiles": "Cc1nc(N2CCC(C(N)=O)CC2)c2c3c(sc2n1)CCC3", "TSA(with NAD+) / Primary screening (TSA) / delta Tm (K)": 0.01}
{"smiles": "COc1cc(/C=N/NC(=O)c2cc3c(s2)CCCC3)ccc1OCC(=O)Nc1ccc(C)cc1", "TSA(with NAD+) / Primary screening (TSA) / delta Tm (K)": 0.52}
{"smiles": "CC1CCc2[nH]c3ccc(C(=O)Nc4cccc(S(=O)(=O)N(C)c5ccccc5)c4)cc3c2C1", "note": "(stereo not shown)", "TSA(with NAD+) / Primary screening (TSA) / delta Tm (K)": 0.39}
{"smiles": "CCc1c(C)c(C#N)c2nc3ccccc3n2c1Cl", "TSA(with NAD+) / Primary screening (TSA) / delta Tm (K)": -0.05}
{"smiles": "O=C(CSc1nnnn1-c1ccc(O)cc1)N1N=C(c2ccc3ccccc3c2)CC1c1ccccc1", "note": "(stereo not shown)", "TSA(with NAD+) / Primary screening (TSA) / delta Tm (K)": 0.66}
{"smiles": "Cc1ccc(NC(=O)c2cccc(S(=O)(=O)N(C)c3ccc(C)cc3)c2)cc1", "TSA(with NAD+) / Primary screening (TSA) / delta Tm (K)": 0.29}
{"smiles": "Cn1cc(C(=O)O)c(-c2cccnc2)n1", "TSA(with NAD+) / Primary screening (TSA) / delta Tm (K)": 0.06}
{"smiles": "O=C(O)c1cnc2c(c1)c(=O)[nH]c(=O)n2Cc1ccccc1", "TSA(with NAD+) / Primary screening (TSA) / delta Tm (K)": -0.13}
{"smiles": "COc1cccc(NC(=O)c2cccc(S(=O)(=O)N(C)c3ccc(C)cc3)c2)c1", "TSA(with NAD+) / Primary screening (TSA) / delta Tm (K)": -0.06}
{"smiles": "O=C(CCc1c[nH]c2ccccc12)Nc1nnc(-c2ccccc2)o1", "TSA(with NAD+) / Primary screening (TSA) / delta Tm (K)": 0.39}
{"smiles": "O=C(O)c1nc(Nc2ccc(Cl)cc2)c2ccccc2n1", "TSA(with NAD+) / Primary screening (TSA) / delta Tm (K)": -0.11}
{"smiles": "O=C(CC12CC3CC(CC(C3)C1)C2)NCC(=O)Nc1ccc(Sc2nc3ccccc3[nH]2)cc1", "TSA(with NAD+) / Primary screening (TSA) / delta Tm (K)": 0.23}
